# In the library only some 19% were active in any assay of this set; here they are far more common.
# KB-V1 cytotox: qHTS assay for MDR1-selective chemotherapeutics: Primary screen using the drug-selected MDR subline cells KB-V1 | KB-V1 MDR cells viability, CellTiter-Glo, 72 h | Potency, µM (titrated, usually from 46.1 µM), most hits filed as cytotoxic | 3.4% of 400,000 active; also: nearly all actives have a fitted effect of over 60% in size
#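 Readout: CellTiter-Glo luminescence, 10 min after addition. Cells: KB-V1 MDR subline, 72 h at 37 degrees C with compound. Analysis: corrected, normalized data fitted to concentration-effect curves.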
# DT40 TDP1 CPT: qHTS for Inhibitors of human tyrosyl-DNA phosphodiesterase 1 (TDP1): qHTS in cells in presence of CPT | chicken DT40 Tdp1-/-;hTDP1 cells + 20 nM CPT, ATP luminescence, 48 h | Potency, µM (series often up to 46.2 µM), for the others: at the top dose activity change, negative = growth inhibition, hits mostly inhibitors | 12% of 420,000 active; also: nearly all actives have a fitted effect of over 55% in size
#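 Chicken DT40 Tdp1-/- cells stably complemented with human TDP1 were seeded at 400 cells/well in medium containing 20 nM camptothecin, exposed to pin-transferred compounds, and grown at 37 °C for at least 48 hr. Viability was read as ATP luminescence.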
# HT1080NT lethal: qHTS for induction of synthetic lethality in tumor cells producing 2HG: qHTS for the HT-1080-NT fibrosarcoma cell line. Potency, µM (highest dose often 46.1 µM), without a hit: at the highest dose activity, negative = less viability, actives largely listed as cytotoxic. HT-1080-NT fibrosarcoma viability, CellTiter-Glo ATP luminescence, 48 h. 1.6% of 360,000 active. AID 686970, 2013;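 also: NT is the 2HG producing partner of a matched IDH1 knockdown line; 0% = DMSO-treated cells and -100% = media-only wells without cells; nearly all actives have a fitted effect of over 55% in size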
#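 Luminescent CellTiter-Glo readout after 48 hours of compound exposure at 37 degrees C defined viability of HT-1080-NT cells. Activity was normalized to DMSO wells and cell-free media wells; concentration-response curves were fitted and assigned curve classes.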
# DT40 TDP1 no CPT: qHTS for Inhibitors of human tyrosyl-DNA phosphodiesterase 1 (TDP1): qHTS in cells in absence of CPT; DT40 Tdp1-/- hTDP1 cells, no CPT, ATP luminescence, 48 h; Potency, µM (top dose mostly 46.2 µM), inactives show top-dose activity change, negative = growth inhibition, usual class: inhibitors; 15% of 420,000 active; AID 686978, 2013; also: nearly all actives have a fitted effect of over 55% in size
#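 Camptothecin absent (DMSO only). Human TDP1-complemented DT40 knockout cells, 400 cells/well, 37 °C for minimum 48 hr; ATP measured via CellTiter-Glo, 30 min dark incubation, luminescence.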
# HT1080 IDH1KD tx: qHTS for induction of synthetic lethality in tumor cells producing 2HG: qHTS for the HT-1080-IDH1KD cell line; 2% of 360,000 active; Potency, µM (top dose mostly 46.1 µM), for the others: at the highest dose activity, negative = toxicity, actives largely listed as cytotoxic; HT-1080 IDH1 knockdown viability, ATP luminescence, 48 h;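 also: 0% = DMSO wells and -100% = cell-free medium wells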
#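 Using the IDH1-knockdown HT-1080 line run in the same batch and compound series as the NT line, viability after 48 h at 37 °C was determined by CellTiter-Glo luminescence and expressed as % activity.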
# KB-3-1 tox: qHTS assay for MDR1-selective chemotherapeutics: Primary screen using the parental adenocarcinoma cell KB-3-1. KB-3-1 viability, CellTiter-Glo ATP luminescence, 72 h. Potency, µM (highest dose often 46.1 µM), hits mostly cytotoxic. 1.4% of 400,000 active; also: nearly all actives have a fitted effect of over 60% in size
#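 Cells are dispensed, compounds pinned in, plates held at 37 °C for 72 h, then CellTiter-Glo is added and luminescence read after 10 minutes. Cell line: parental KB-3-1 in phenol-red-free DMEM, 10% FBS.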
# Starred values were filed as active, the others as inactive; i = inactive; ? = inconclusive; . = no result shown; [ ] = remark or other dose. Calls follow the shape of the dose curve; as a rule, active = well fitted curve in the direction sought with a large enough effect; inconclusive = small, poorly fitted or top-dose-only effect, or another doubt; inactive = no such curve, though single readings can be large; an effect the other way counts as inactive or inconclusive. Unless noted, % is scaled to controls: 0 for no effect and ±100 for the full control effect; potency is read from the fitted curve at half-maximal effect.
SMILES,KB-V1 cytotox,DT40 TDP1 CPT,HT1080NT lethal,DT40 TDP1 no CPT,HT1080 IDH1KD tx,KB-3-1 tox
CC1(C(=O)NS(=O)(=O)c2cccc(Cl)c2)CCN1C(=O)CCc1cccs1 (centres undefined),i,-5%,29%,-20%,1%,i
Cc1ccc(N2CCN(c3ccc(C)cc3)C2c2cccnc2)cc1,i,23µM*,-27%,?,-1%[9.24 µM],i
O=C(O)C(O)C(O)(Cc1ccc(O)cc1)C(=O)O (centres undefined),.,16%[9.04 µM],.,-14%[9.04 µM],.,.
CCc1nc2ccc(Cc3ccc4nc(CC)[nH]c4c3)cc2[nH]1,i,13µM*,-19%,23µM*,-1%,?
Cc1cnc(C(=O)OC(C)C(=O)Nc2ccc(Oc3ccccc3)cc2)cn1 (centres undefined),i,-13%,-7%,1%,-4%,i
COc1ccc(CC(=O)NCCc2csc(-c3cccc(F)c3)n2)cc1OC,i,-19%,.,?,.,i
Clc1ccc(-c2nc3ccc(Cl)cn3c2Cc2ccccc2)cc1,i,?,0%,?,9%,i
O=C1CC(c2cccs2)c2cc3c(cc2N1)OCCO3 (centres undefined),i,?,-40%,21µM*,-9%,i
COc1cccc(/C=N/NC(N)=S)c1OS(=O)(=O)c1ccccc1,i,?,-5%,-27%,-1%,i
COCc1ccc(-c2c(-c3cc(OC)cc(OC)c3)oc(=O)c3cc(OC)c(OC)cc23)cc1,i,16µM*,5%,21µM*,2%,i
COc1ccc(C(=O)OCC(=O)N2CCc3ccccc3C2)cc1OC,.,?,21%,-18%,4%,.
C[C@H]1COC(=O)[C@H](CC(=O)OC(C)(C)C)C/C=C\C[C@@H](CC(=O)N(CCO)Cc2ccccc2)C(=O)N1,i,?,11%,?,16%,i
Clc1ccccc1Nc1nc(NCc2ccccc2)nc2ccsc12,i,9.2µM*,-4%,9.2µM*,7%,i
CCOC(=O)c1cc(NC(=O)C2C3CCC(O3)C2C(=O)O)cc(C(=O)OCC)c1 (centres undefined),23µM*,-19%,-5%,4%,?,i
CC(C)C(Cl)=NOC(=O)Nc1ccc(F)cc1,i,1.5µM*,-8%,2.3µM*,16µM*,i
Cc1[nH]n(-c2ccccc2)c(=O)c1C=Nc1ccc(S(=O)(=O)N=C(N)N)cc1,i,-11%,0%,-28%,-17%,i
C=CCN1C(=O)C(O)(CC(=O)c2ccc(OC)cc2OC)c2cc(Br)ccc21 (centres undefined),?,?,-15%,?,-6%,i
Cc1ccc2oc(=O)c(/C=C(\O)CC(C)C)nc2c1,i,23µM*,0%,-87%,-1%,i
CC(=O)Nc1cc(-c2cccc(F)c2)cn2c(-c3ccccc3)cnc12,i,18µM*,-11%,?,-10%,i
CCOC(=O)C1CCN(C(=O)C2CCN(S(=O)(=O)c3cccc4nsnc34)CC2)CC1,i,?,-1%,-3%,10%,i
